KB-3-1 cytotox: kills parental KB-3-1 adenocarcinoma cells; KB-3-1 viability, CellTiter-Glo ATP luminescence, 72 h; Potency, µM (highest dose often 46.1 µM), actives largely listed as cytotoxic; 400,000 tested, 1.4% active; further: on the % scale 0 is the no-effect control and ±100 the full control effect; nearly all actives have a fitted effect of over 60% in size
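Cytotoxicity measured as CellTiter-Glo luminescence after 72 h at 37 C. Compound titrations were pinned onto drug-naive KB-3-1 parental adenocarcinoma cells grown in DMEM with 10% FBS, and normalized data fitted to concentration-response curves.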
KB-V1 cytotox: KB-V1 MDR subline cytotoxicity; KB-V1 MDR cells viability, CellTiter-Glo, 72 h; Potency, µM (doses to about 46.1 µM), actives largely listed as cytotoxic; 400,000 tested, 3.4% active; AID 1347076; further: on the % scale 0 is the no-effect control and ±100 the full control effect; nearly all actives have a fitted effect of over 60% in size
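Readout: CellTiter-Glo luminescence, 10 min after addition. Cells: KB-V1 MDR subline, 72 h at 37 degrees C with compound. Analysis: corrected, normalized data fitted to concentration-effect curves.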
PINK1 expr mod: modulators of PINK1 expression. AID 624263. Potency, µM (top dose mostly 76.6 µM), inactives show top-dose activation (PINK1 increase), most hits filed as activators. PINK1 immunofluorescence, high-content cytometry, 24 h. 410,000 tested, 0.2% active; active means well fitted activation curve with a large enough effect; inconclusive means small, poorly fitted or top-dose-only effect; cell line not stated here; further: % of control where 0% means no effect; nearly all actives have a fitted effect of over 65% in size
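Measures PINK1 amount and localization on or inside mitochondria by immunofluorescence. Stable cells get compounds at 5 concentrations for 24 hours before fixation and staining; CCCP controls included.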
12-LOX inh: inhibitors of human 12S-lipoxygenase ALOX12 | purified 12hLO, xylenol orange hydroperoxide absorbance | Potency, µM (top dose mostly 108 µM), for inactives: top-dose activity change, negative = inhibition, hits mostly inhibitors | 580,000 tested, 1.1% active; further: on the % scale 0 is the no-effect control and ±100 the full control effect
Target sequence (P18054 whole entry, looked up): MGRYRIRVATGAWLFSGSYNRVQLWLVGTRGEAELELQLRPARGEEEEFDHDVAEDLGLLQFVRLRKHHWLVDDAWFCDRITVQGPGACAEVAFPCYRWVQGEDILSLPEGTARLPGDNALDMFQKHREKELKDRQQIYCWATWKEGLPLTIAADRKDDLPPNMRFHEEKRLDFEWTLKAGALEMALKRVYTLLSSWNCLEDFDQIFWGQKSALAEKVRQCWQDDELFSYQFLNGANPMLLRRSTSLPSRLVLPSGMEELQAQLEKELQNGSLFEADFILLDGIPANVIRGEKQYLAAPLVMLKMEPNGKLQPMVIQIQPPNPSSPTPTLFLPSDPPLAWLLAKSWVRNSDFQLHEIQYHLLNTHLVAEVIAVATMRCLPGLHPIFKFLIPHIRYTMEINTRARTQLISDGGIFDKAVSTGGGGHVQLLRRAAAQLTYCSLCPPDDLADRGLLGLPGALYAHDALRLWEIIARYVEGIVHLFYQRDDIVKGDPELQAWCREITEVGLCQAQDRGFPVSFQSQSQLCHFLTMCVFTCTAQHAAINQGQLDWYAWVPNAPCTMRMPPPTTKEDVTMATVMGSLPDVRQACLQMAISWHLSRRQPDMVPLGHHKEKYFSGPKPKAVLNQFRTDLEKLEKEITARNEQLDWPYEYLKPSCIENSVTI
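Purified human 12hLO (150 nM final) in 25 mM Hepes, 0.01% Triton X-100, pH 7.0 was preincubated 15 min at room temperature with compound. Then 40 uM arachidonic acid was added, 30 min. Hydroperoxide was read by Fe-XO absorbance ratio 573/405 nm.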
MCF10A rereplic: induces DNA re-replication in MCF 10a normal breast cells | Potency, µM (highest dose often 46.1 µM), for the others: top-dose activity, positive = re-replication, actives largely listed as activators | MCF 10A DNA re-replication, Hoechst nuclear intensity, 48 h | AID 624296 | 350,000 tested, 2.9% active; further: % of control where 0% means no effect; nearly all actives have a fitted effect of over 50% in size
SW480 rerep: DNA re-replication induction in SW480 cells | SW480 DNA re-replication, Hoechst DNA content imaging, 48 h | Potency, µM (titrated, usually from 46.1 µM), inactives show top-dose re-replication activation, usual class: activators | 340,000 tested, 1.8% active; further: % of control where 0% means no effect; nearly all actives have a fitted effect of over 55% in size
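Hoechst fluorescence of nuclei (405 nm excitation, 500-530 nm emission) measured by plate-scanning imager after 48 hr compound exposure at 37 C; re-replication scored as increased number of nuclei with elevated intensity.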
An asterisk follows results filed as active; [ ] = dose if it differs, or a comment. Sampled rows, rich in hits. Any-hit rate of the full collection: about 5.8%. Unless noted, the call rests on the fitted dose curve; in most records, active means well fitted curve in the direction sought with a large enough effect; inconclusive means small, poorly fitted or top-dose-only effect, or another doubt; inactive means no such curve, though single readings can be large; an effect the other way counts as inactive or inconclusive. Potency means the concentration at half of the fitted maximal effect.

`COc1ccccc1C(=O)N1CCCN(c2nnc3cccc(C)n23)CC1` gave 12-LOX inh 47%.
For Cc1cccc(NC(=O)CN2CCN(C(=O)CNC(=O)c3ccc(-c4ccccc4)cc3)CC2)c1C the results were KB-3-1 cytotox inactive, KB-V1 cytotox inconclusive, PINK1 expr mod 5% and 12-LOX inh -25%.
Clc1ccc(SCCCCn2ccnc2)cc1 was read as KB-3-1 cytotox inactive, KB-V1 cytotox inactive, PINK1 expr mod 0%, 12-LOX inh -37%, MCF10A rereplic 10µM* and SW480 rerep 4%.
CCCCc1c(C)nc(Nc2nc(C)c3cc(OC)ccc3n2)[nH]c1=O was read as 12-LOX inh 29%.
Screening COc1ccc(C(C(=O)NC(C)(C)C)n2c(=O)c(-c3ccco3)nc3ccccc32)cc1 (centres undefined) returned KB-3-1 cytotox inconclusive, KB-V1 cytotox inconclusive and 12-LOX inh 25µM*.
Screening Cc1ccc(CN2CC(C(=O)N3CCN(S(=O)(=O)c4ccc(C)cc4C)CC3)CC2=O)cc1 (centres undefined) returned KB-3-1 cytotox inactive, KB-V1 cytotox 16µM*, PINK1 expr mod -1%, 12-LOX inh 17%, MCF10A rereplic 2% and SW480 rerep 1%.
C/C(CCc1oc2ccc(Br)cc2c1-c1ccc(C)o1)=N\O was read as 12-LOX inh 11µM*.
For Cc1ccc(NNC(=O)C(O)(c2cccc(C(F)(F)F)c2)c2cccc(C(F)(F)F)c2)cc1 the results were KB-3-1 cytotox 16µM*, KB-V1 cytotox inconclusive, PINK1 expr mod inconclusive, 12-LOX inh -22%, MCF10A rereplic 12µM* and SW480 rerep inconclusive.
Screening Cc1ccc(Sc2ccc(/C=C3/C(=O)NN(c4ccccc4)C3=O)o2)cc1 returned KB-3-1 cytotox inactive, KB-V1 cytotox inactive, PINK1 expr mod -1%, 12-LOX inh inconclusive, MCF10A rereplic 5% and SW480 rerep -2%.
`CCCCOc1ccc2c(C)c(CCC(C)C)c(=O)oc2c1` gave 12-LOX inh -3%.
`O=C(O)C1CCN(c2nc(-c3ccccc3)c3cc(Br)ccc3n2)CC1` gave KB-3-1 cytotox inactive, KB-V1 cytotox inactive, PINK1 expr mod -2%, 12-LOX inh -20%, MCF10A rereplic 23µM* and SW480 rerep 1%.
Screening COCCNC(=O)C1CC(c2cccc(OC)c2)=NO1 (centres undefined) returned KB-3-1 cytotox inactive, KB-V1 cytotox inactive, PINK1 expr mod 1%, 12-LOX inh 19%, MCF10A rereplic -3% and SW480 rerep -2%.
`COCCNC(=S)N1CCN(c2nc3ccccc3s2)CC1` gave KB-3-1 cytotox inactive, KB-V1 cytotox inactive, PINK1 expr mod 1%, 12-LOX inh 28%, MCF10A rereplic -7% and SW480 rerep -19%.
Screening Cc1ccc(C(=O)C2CCN(CC(=O)Nc3ccc(N(C)C)cc3)CC2)cc1 returned KB-3-1 cytotox inactive, KB-V1 cytotox inactive, PINK1 expr mod -2%[38.3 µM], 12-LOX inh -10%, MCF10A rereplic 18% and SW480 rerep 1%.
C#CC(CC)(CC)NC(=O)Cc1cc(OC)c(OC)c(OC)c1 was read as 12-LOX inh 30%.
Screening CCOC(=O)CSc1nc2ccsc2c(=O)n1C1CCN(C(=O)OCC)CC1 returned KB-3-1 cytotox inactive, KB-V1 cytotox 16µM*, PINK1 expr mod -3%[38.3 µM], 12-LOX inh -1%, MCF10A rereplic -5% and SW480 rerep -10%.
CCOc1ccc(CNC(=O)CCn2c(=O)c3cccn3c3cccnc32)cc1 was read as PINK1 expr mod 0% and 12-LOX inh -9%.
`COc1ccccc1Nc1n[nH]c(=S)s1` gave KB-3-1 cytotox inactive, KB-V1 cytotox inactive, PINK1 expr mod 0%, 12-LOX inh 14µM*, MCF10A rereplic -7% and SW480 rerep -3%.
CC(C)N(C(=O)NC(=O)Nc1ccc(S(=O)(=O)N2CCCC2)cc1)S(C)(=O)=O was read as KB-3-1 cytotox inactive, KB-V1 cytotox inactive, PINK1 expr mod 0%, 12-LOX inh -5%, MCF10A rereplic 0.65µM* and SW480 rerep 2%.
For CCN(CC)S(=O)(=O)c1cc(C)c(C)c(NS(=O)(=O)/C=C/c2ccccc2)c1 the results were 12-LOX inh -14%.
`COc1cc2c(C(=O)NCc3ccc4c(c3)OCO4)cn(CC(C)C)c(=O)c2cc1OC` gave KB-3-1 cytotox inactive, KB-V1 cytotox inactive, PINK1 expr mod 2%, 12-LOX inh -24%, MCF10A rereplic 15µM* and SW480 rerep -2%.
Screening Cc1[nH]c(I)c(C)c1C=O returned 12-LOX inh 14µM*.
For Cc1ccc(OCc2cc(C(=O)N(C)Cc3cnn(-c4ccccc4C)c3)no2)cn1 the results were KB-3-1 cytotox 18µM*, KB-V1 cytotox inconclusive, PINK1 expr mod 0%, 12-LOX inh 9%, MCF10A rereplic 10% and SW480 rerep 1%.
Screening CCn1c(=O)cc(SCC(=O)Nc2ccc(C)cn2)c2ccccc21 returned KB-3-1 cytotox inactive, KB-V1 cytotox inconclusive, PINK1 expr mod 6%, 12-LOX inh -1%, MCF10A rereplic 10µM* and SW480 rerep inconclusive.
CCOc1cc(CNc2ccc(CNc3ncn[nH]3)cc2)ccc1OCc1ccccc1 was read as KB-3-1 cytotox 23µM*, KB-V1 cytotox 18µM*, PINK1 expr mod 3%, 12-LOX inh -6%, MCF10A rereplic 21% and SW480 rerep -44%.
COCCNc1nc(NCc2ccccc2)c2cnn(C)c2n1 was read as KB-3-1 cytotox inactive, KB-V1 cytotox inactive, PINK1 expr mod 0%, 12-LOX inh -4%, MCF10A rereplic -19% and SW480 rerep -11%.
Screening CC/C(=N/NC(=O)c1ccccc1O)c1c(C)[nH]n(-c2ccccc2)c1=O returned KB-3-1 cytotox inconclusive, KB-V1 cytotox inconclusive, PINK1 expr mod 0%, 12-LOX inh inconclusive, MCF10A rereplic inconclusive and SW480 rerep 23µM*.
CCOC(=O)c1c(C)[nH]c(C=O)c1Cc1cccc(Cl)c1 was read as KB-3-1 cytotox 18µM*, KB-V1 cytotox 15µM*, PINK1 expr mod 3%, 12-LOX inh inconclusive, MCF10A rereplic 27% and SW480 rerep 10%.
O=C(CCCCCn1c(=S)[nH]c2ccc(N3CCOCC3)cc2c1=O)NCc1cccc(Cl)c1 was read as KB-3-1 cytotox inactive, KB-V1 cytotox inactive, PINK1 expr mod 9%, 12-LOX inh -19%, MCF10A rereplic 16µM* and SW480 rerep inconclusive.
CC1=C(C(=O)OCc2ccc(C)cc2)C(c2ccccc2F)CC(=O)N1 (centres undefined) was read as KB-3-1 cytotox inactive, KB-V1 cytotox inactive, PINK1 expr mod 4% and 12-LOX inh 0%.
Screening Cc1cc(C(=O)NC2CCN(Cc3ccccc3)CC2)c2ccccc2n1 returned 12-LOX inh 21%.
